Consider three sequences from PMC11006913.

Positions count from the first letter of the chain named.

Common to all, as to experiment: PBM; 200 nM protein, PBS
Common to all, as to conditions: dsDNA, one strand shown

Test [1] deals with T1, SIX6 (Homo sapiens, UniProt O95475 114-200, L167I).
T1 sequence: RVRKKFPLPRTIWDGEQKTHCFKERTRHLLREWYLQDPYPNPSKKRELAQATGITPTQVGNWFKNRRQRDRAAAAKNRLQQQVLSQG

Test [2] concerns the target T2, SIX6 (Homo sapiens, UniProt O95475 114-200, L143V).
T2 sequence: T1 sequence with L30V, I54L

The target in test [3] is T3, SIX6 (Homo sapiens, UniProt O95475 114-200, H141N).
T3 sequence: T1 sequence with H28N, I54L

Test [4] deals with T4, SIX6 (Homo sapiens, UniProt O95475 114-200, T165P).
T4 sequence: T1 sequence with T52P, I54L

The target in test [5] is T5, SIX6 (Homo sapiens, UniProt O95475 114-200, L167M).
T5 sequence: T1 sequence with I54M

Test [6] concerns the target T6, SIX6 (Homo sapiens, UniProt O95475 114-200, L143M).
T6 sequence: T1 sequence with L30M, I54L

The target of test [7] is T7, SIX6 (Homo sapiens, UniProt O95475 114-200, L143I).
T7 sequence: T1 sequence with L30I, I54L

The target in test [8] is HOXB6 (Homo sapiens, UniProt P17509 132-218, K202E).
Test [9] deals with T8, SIX6 (Homo sapiens, UniProt O95475 114-200, T165G).
T8 sequence: T1 sequence with T52G, I54L

Test [10] concerns the target T9, SIX6 (Homo sapiens, UniProt O95475 114-200, T139Q).
T9 sequence: T1 sequence with T26Q, I54L

Test [11] deals with T10, SIX6 (Homo sapiens, UniProt O95475 114-200, T165A).
T10 sequence: T1 sequence with T52A, I54L

Test [12] has as its target T11, SIX6 (Homo sapiens, UniProt O95475 114-200, L167V).
T11 sequence: T1 sequence with I54V

The target of test [13] is T12, SIX6 (Homo sapiens, UniProt O95475 114-200).
T12 sequence: T1 sequence with I54L

Test [14] has as its target T13, SIX6 (Homo sapiens, UniProt O95475 114-200, T165I).
T13 sequence: T1 sequence with T52I, I54L

Test [15] has as its target HOXB6 (Homo sapiens, UniProt P17509 132-218).
In test [16] the target is HOXC9 (Homo sapiens, UniProt P31274 178-260, K195R).
For test [17], the target named is HOXC9 (Homo sapiens, UniProt P31274 178-260).
Test [18] has as its target HOXC9 (Homo sapiens, UniProt P31274 178-260, R193K).
Test [19] addresses PROP1 (Homo sapiens, UniProt O75360 56-141).
The target of test [20] is PROP1 (Homo sapiens, UniProt O75360 56-141, R99H).
The target of test [21] is VAX1 (Homo sapiens, UniProt Q5SQQ9 86-172).
The target in test [22] is HOXC9 (Homo sapiens, UniProt P31274 178-260, R222W).
Test [23] concerns the target PROP1 (Homo sapiens, UniProt O75360 56-141, F88S).
Test [24] has as its target VAX1 (Homo sapiens, UniProt Q5SQQ9 86-172, T142I).
The target of test [25] is VAX1 (Homo sapiens, UniProt Q5SQQ9 86-172, K157R).
In test [26] the target is ALX3 (Homo sapiens, UniProt O95076 139-225, N203Q).
The target in test [27] is T14, NKX2-6 (Homo sapiens, UniProt A6NCS4 118-204).
T14 sequence: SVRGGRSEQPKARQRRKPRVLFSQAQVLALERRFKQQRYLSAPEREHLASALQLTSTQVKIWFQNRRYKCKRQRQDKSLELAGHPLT

The target in test [28] is ALX3 (Homo sapiens, UniProt O95076 139-225).
The target of test [29] is ALX3 (Homo sapiens, UniProt O95076 139-225, L168Q).
For test [30], the target named is T15, NKX2-6 (Homo sapiens, UniProt A6NCS4 118-204, F151L).
T15 sequence: T14 sequence with F34L

Test [31] has as its target ALX3 (Homo sapiens, UniProt O95076 139-225, L168V).
Test [32] has as its target ALX3 (Homo sapiens, UniProt O95076 139-225, N203S).

Sequence of VAX1 (Homo sapiens, UniProt Q5SQQ9 86-172, K157R) (Q5SQQ9 86-172 K157R): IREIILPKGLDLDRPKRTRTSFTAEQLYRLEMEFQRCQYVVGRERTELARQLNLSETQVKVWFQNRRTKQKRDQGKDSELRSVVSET
Sequence of VAX1 (Homo sapiens, UniProt Q5SQQ9 86-172, T142I) (Q5SQQ9 86-172 T142I): as the sequence (Q5SQQ9 86-172 K157R) above, with T57I, R72K counted along it
Sequence of VAX1 (Homo sapiens, UniProt Q5SQQ9 86-172) (Q5SQQ9 86-172): as the sequence (Q5SQQ9 86-172 K157R) above, with R72K counted along it
Sequence of HOXC9 (Homo sapiens, UniProt P31274 178-260, R222W) (P31274 178-260 R222W): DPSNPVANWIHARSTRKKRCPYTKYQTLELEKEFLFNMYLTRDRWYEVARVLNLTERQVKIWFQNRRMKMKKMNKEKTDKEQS
Sequence of ALX3 (Homo sapiens, UniProt O95076 139-225, L168Q) (O95076 139-225 L168Q): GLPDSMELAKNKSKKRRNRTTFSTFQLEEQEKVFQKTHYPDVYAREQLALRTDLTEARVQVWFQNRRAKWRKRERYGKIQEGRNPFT
Sequence of ALX3 (Homo sapiens, UniProt O95076 139-225, N203Q) (O95076 139-225 N203Q): as the sequence (O95076 139-225 L168Q) above, with Q30L, N65Q counted along it
Sequence of PROP1 (Homo sapiens, UniProt O75360 56-141) (O75360 56-141): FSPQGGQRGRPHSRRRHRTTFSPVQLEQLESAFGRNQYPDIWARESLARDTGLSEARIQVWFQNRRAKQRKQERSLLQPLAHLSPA
Sequence of PROP1 (Homo sapiens, UniProt O75360 56-141, R99H) (O75360 56-141 R99H): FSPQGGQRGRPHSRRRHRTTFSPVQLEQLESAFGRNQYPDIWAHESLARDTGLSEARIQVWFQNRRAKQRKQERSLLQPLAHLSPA
Sequence of ALX3 (Homo sapiens, UniProt O95076 139-225) (O95076 139-225): as the sequence (O95076 139-225 L168Q) above, with Q30L counted along it
Sequence of HOXC9 (Homo sapiens, UniProt P31274 178-260, R193K) (P31274 178-260 R193K): as the sequence (P31274 178-260 R222W) above, with R16K, W45R counted along it
Sequence of HOXB6 (Homo sapiens, UniProt P17509 132-218, K202E) (P17509 132-218 K202E): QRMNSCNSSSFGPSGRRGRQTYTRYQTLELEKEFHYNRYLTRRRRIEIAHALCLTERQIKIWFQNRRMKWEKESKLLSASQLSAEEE
Sequence of PROP1 (Homo sapiens, UniProt O75360 56-141, F88S) (O75360 56-141 F88S): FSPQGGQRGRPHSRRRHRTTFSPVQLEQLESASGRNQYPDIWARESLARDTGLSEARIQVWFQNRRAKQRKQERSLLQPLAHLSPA
Sequence of HOXC9 (Homo sapiens, UniProt P31274 178-260, K195R) (P31274 178-260 K195R): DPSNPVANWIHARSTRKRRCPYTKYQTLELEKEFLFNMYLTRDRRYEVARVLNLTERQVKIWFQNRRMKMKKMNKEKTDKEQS
Sequence of HOXC9 (Homo sapiens, UniProt P31274 178-260) (P31274 178-260): as the sequence (P31274 178-260 R222W) above, with W45R counted along it
Sequence of ALX3 (Homo sapiens, UniProt O95076 139-225, N203S) (O95076 139-225 N203S): as the sequence (O95076 139-225 L168Q) above, with Q30L, N65S counted along it
Sequence of ALX3 (Homo sapiens, UniProt O95076 139-225, L168V) (O95076 139-225 L168V): as the sequence (O95076 139-225 L168Q) above, with Q30V counted along it
Sequence of HOXB6 (Homo sapiens, UniProt P17509 132-218) (P17509 132-218): as the sequence (P17509 132-218 K202E) above, with E71K counted along it

Regarding AGCGCCCG, the binding signal is 9.03 upbm affinity estimate (log intensity, higher = more binding, comparable within an allelic series) in test [1]; 8.99 upbm affinity estimate (log intensity, higher = more binding, comparable within an allelic series) in test [2]; 9.03 upbm affinity estimate (log intensity, higher = more binding, comparable within an allelic series) in [3]; 9.05 upbm affinity estimate (log intensity, higher = more binding, comparable within an allelic series) in test [4]; 9.04 upbm affinity estimate (log intensity, higher = more binding, comparable within an allelic series) in test [5]; 9.02 upbm affinity estimate (log intensity, higher = more binding, comparable within an allelic series) in test [6]. Moreover, the binding signal in test [7] was 8.98 upbm affinity estimate (log intensity, higher = more binding, comparable within an allelic series); in test [8], 8.99 upbm affinity estimate (log intensity, higher = more binding, comparable within an allelic series); in [9], 8.98 upbm affinity estimate (log intensity, higher = more binding, comparable within an allelic series); in test [10], 8.94 upbm affinity estimate (log intensity, higher = more binding, comparable within an allelic series); in [11] it was 8.98 upbm affinity estimate (log intensity, higher = more binding, comparable within an allelic series); in [12], 8.97 upbm affinity estimate (log intensity, higher = more binding, comparable within an allelic series). Also, the binding signal in test [13] was 8.99 upbm affinity estimate (log intensity, higher = more binding, comparable within an allelic series); in test [14], 9 upbm affinity estimate (log intensity, higher = more binding, comparable within an allelic series); in test [15], 8.92 upbm affinity estimate (log intensity, higher = more binding, comparable within an allelic series).

With GGGGGGAC, the binding signal was 8.99 upbm affinity estimate (log intensity, higher = more binding, comparable within an allelic series) in test [1]; 9.27 upbm affinity estimate (log intensity, higher = more binding, comparable within an allelic series) in [16]; 8.81 upbm affinity estimate (log intensity, higher = more binding, comparable within an allelic series) in [2]; 8.96 upbm affinity estimate (log intensity, higher = more binding, comparable within an allelic series) in test [3]; 8.71 upbm affinity estimate (log intensity, higher = more binding, comparable within an allelic series) in test [4]; 8.97 upbm affinity estimate (log intensity, higher = more binding, comparable within an allelic series) in [5]. Also, the binding signal in test [6] was 8.91 upbm affinity estimate (log intensity, higher = more binding, comparable within an allelic series); in test [7] it was 8.72 upbm affinity estimate (log intensity, higher = more binding, comparable within an allelic series); in test [9] it was 8.92 upbm affinity estimate (log intensity, higher = more binding, comparable within an allelic series); in test [10], 8.93 upbm affinity estimate (log intensity, higher = more binding, comparable within an allelic series); in [17], 9.04 upbm affinity estimate (log intensity, higher = more binding, comparable within an allelic series); in [11], 9 upbm affinity estimate (log intensity, higher = more binding, comparable within an allelic series). In addition, the binding signal in test [18] is 9.37 upbm affinity estimate (log intensity, higher = more binding, comparable within an allelic series); in test [12], 8.74 upbm affinity estimate (log intensity, higher = more binding, comparable within an allelic series); in test [19], 6.32 upbm affinity estimate (log intensity, higher = more binding, comparable within an allelic series); in test [13], 8.93 upbm affinity estimate (log intensity, higher = more binding, comparable within an allelic series); in test [20], 6.19 upbm affinity estimate (log intensity, higher = more binding, comparable within an allelic series); in test [21] it was 6.83 upbm affinity estimate (log intensity, higher = more binding, comparable within an allelic series). The binding signal in test [14] is 8.96 upbm affinity estimate (log intensity, higher = more binding, comparable within an allelic series); in [22] it was 9.31 upbm affinity estimate (log intensity, higher = more binding, comparable within an allelic series); in [23] it was 5.57 upbm affinity estimate (log intensity, higher = more binding, comparable within an allelic series); in test [24] it was 7.14 upbm affinity estimate (log intensity, higher = more binding, comparable within an allelic series); in test [25] it was 7.04 upbm affinity estimate (log intensity, higher = more binding, comparable within an allelic series).

With CGCTGCGC, the binding signal in test [1] was 8.99 upbm affinity estimate (log intensity, higher = more binding, comparable within an allelic series); in test [2] it was 8.85 upbm affinity estimate (log intensity, higher = more binding, comparable within an allelic series); in test [3], 8.98 upbm affinity estimate (log intensity, higher = more binding, comparable within an allelic series); in [4], 8.98 upbm affinity estimate (log intensity, higher = more binding, comparable within an allelic series); in test [5], 8.92 upbm affinity estimate (log intensity, higher = more binding, comparable within an allelic series); in [6] it was 8.96 upbm affinity estimate (log intensity, higher = more binding, comparable within an allelic series). Further, the binding signal in test [7] was 8.93 upbm affinity estimate (log intensity, higher = more binding, comparable within an allelic series); in test [9] it was 9 upbm affinity estimate (log intensity, higher = more binding, comparable within an allelic series); in [10], 9.06 upbm affinity estimate (log intensity, higher = more binding, comparable within an allelic series); in test [26], 7.75 upbm affinity estimate (log intensity, higher = more binding, comparable within an allelic series); in test [11], 8.88 upbm affinity estimate (log intensity, higher = more binding, comparable within an allelic series); in test [27] it was 9.4 upbm affinity estimate (log intensity, higher = more binding, comparable within an allelic series). Moreover, the binding signal in test [12] was 9.02 upbm affinity estimate (log intensity, higher = more binding, comparable within an allelic series); in test [28], 7.66 upbm affinity estimate (log intensity, higher = more binding, comparable within an allelic series); in [13], 8.93 upbm affinity estimate (log intensity, higher = more binding, comparable within an allelic series); in [21] it was 7.4 upbm affinity estimate (log intensity, higher = more binding, comparable within an allelic series); in test [29], 7.68 upbm affinity estimate (log intensity, higher = more binding, comparable within an allelic series); in [14], 8.95 upbm affinity estimate (log intensity, higher = more binding, comparable within an allelic series). Moreover, the binding signal was 9.26 upbm affinity estimate (log intensity, higher = more binding, comparable within an allelic series) in test [30]; 7.68 upbm affinity estimate (log intensity, higher = more binding, comparable within an allelic series) in test [31]; 7.38 upbm affinity estimate (log intensity, higher = more binding, comparable within an allelic series) in [24]; 7.74 upbm affinity estimate (log intensity, higher = more binding, comparable within an allelic series) in test [32]; 7.41 upbm affinity estimate (log intensity, higher = more binding, comparable within an allelic series) in [25].
